Measurements reported in PubChem BioAssay.
Several values for one entry are separate records, joined by “and”; a condition that tells them apart may be missing. Identical values can stand only once. Records with an inconclusive call do not appear. For some assays here: Results with a measured potency or affinity are listed apart. Some structures have more than one record in an assay (separate samples or runs), and their calls can disagree. Activity calls are given as the source filed them. Unless noted, no stated cut-off is given here; in the data, active means parasite load remaining mostly below about 12% (no sharp cut-off); inactive means mostly above about 10%.

Columns and labels:
[1] = P. berghei load reduction in hepatocytes – cell-based, HepG2, luciferase luminescence, HepG2 viability, primary screen (AID 624349);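 further: 100% = mean of DMSO negative control wells on the same plate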; settings: P. berghei liver stage in HepG2, luciferase luminescence, concentration not given here; parasite load remaining: stronger effect = lower value; viability: measured here: HepG2 viability without parasites
[2] = target: 6-phosphogluconate dehydrogenase, decarboxylating (Homo sapiens) (UniProt P52209); test: inhibition of human phosphogluconate dehydrogenase – biochemical, recombinant enzyme, NADPH absorbance, primary screen (AID 1159550;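 active means at least 20% inhibition of 6-phosphogluconate dehydrogenase activity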); settings: recombinant 6PGD, NADPH absorbance 341 nm; at 10 µM; stronger effect = higher value
[3] = EMT-state selective cytotoxicity in co-culture – imaging, PC-3E GFP, TEM4-18 mCherry, primary screen (AID 1345086;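 active means compounds killing one labelled cell type while sparing the other, by normalised counts and ratio limits, not self-fluorescent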;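 on all read-outs here: cells exposed to compound for 72 h before imaging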;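 on red/green cell ratio (normalised): normalised mesenchymal count divided by normalised epithelial count so high means epithelial killing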); settings: PC-3E GFP / TEM4-18 mCherry co-culture, imaging cell counts, at 1 µM; for red/green cell ratio (normalised): actives lie on both sides, counts scaled to control wells, 1 = unselective
[4] = viability loss with induced miR-34 in A549 – imaging, A549 dox-inducible miR-34, nuclei and caspase counts, primary screen (AID 1347080;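 active means compounds whose cell count with miR-34 switched on is under 0.7 times the count with it off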); settings: A549 miR-34 inducible, Hoechst nuclei count, 48 h
[5] = blockers of polyQ-driven CASP3 activation – cell-based (AID 1583); settings: polyglutamine-induced caspase-3 activation, cell assay; stronger effect = higher value;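 tested at 10 µM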
[6] = yeast 75Q aggregation reduction – 75Q-TubU reporter (AID 1593); settings: Yeast 75Q polyglutamine aggregation reporter
[7] = restoration of touch response, mutant HTT neurons – whole organism, C. elegans mechanosensory neurons, N-terminal huntingtin (AID 1599); settings: C. elegans polyQ-huntingtin mechanosensory neurons, stronger effect = higher value
[8] = blockers of cytochrome c efflux from mitochondria – biochemical, purified mitochondria (AID 1603); settings: stronger effect = lower value;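 further: mouse liver mitochondria challenged with calcium chloride; signal normalized to the plate average as 100%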
[9] = polyglutamine aggregate formation blockers (AID 1604); settings: polyglutamine-induced protein aggregation inhibition assay; stronger effect = higher value; tested at 2.5 µM
[10] = glutamate transport activators, MN-1 cells, MN-1 cell line (AID 1612); settings: MN-1 motor neuron cells, stronger effect = higher value;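 further: tested at 1 µM final; 0% = mean of DMSO vehicle wells on each plate; positive means more glutamate uptake than control and negative means less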
[11] = GFP-Q80 aggregate reduction, neuronal-like cells, cell-based, NGF-treated PC12, GFPQ80 (AID 1614); settings: PC12 NGF-treated GFP-polyQ80 inclusion reduction;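 further: lower means fewer inclusions and 0 means no inclusions at all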
[12] = 75Q-TubH aggregate inhibition, S. cerevisiae, yeast (AID 1616); settings: S. cerevisiae 75Q-TubH polyglutamine aggregation suppression; stronger effect = higher value
[13] = target: NAD(+) hydrolase SARM1 (Homo sapiens) (UniProt Q6SZW1); test: blocking NAD cleavage by SARM1 SAM-TIR – cell lysate, NAD-Glo luminescence (AID 1508614;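 active means compound whose remaining NAD level is above about 45 nM, limit read from the data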); settings: SAM-TIR HEK293T lysate NADase, at 1 µM, stronger effect = higher value
[14] = target: Mitogen-activated protein kinase 7 (Homo sapiens) (UniProt Q13164); test: Gal4-ERK5 driven luciferase induction – cell-based, HTS, primary screen (AID 1508626;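 active means luciferase signal above three times the same-plate solvent-only control wells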;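 further: luciferase driven by Gal4-ERK5 fusion binding five Gal4 sites before minimal TATA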); settings: HeLa Gal4-ERK5 transactivation, 18 h, at 5 µM, stronger effect = higher value
[15] = galactose survival enhancers in mitochondrial complex I cybrids – cell-based, galactose medium, ATP luminescence, primary screen (AID 1645843;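 active means z-score of at least 1.8 in each of two replicates, scored against plate mean and spread of sample wells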;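 further: positive z means more ATP and so rescue of galactose-driven cybrid death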); settings: complex I mutant cybrid cells, 72 h, stronger effect = higher value
[16] = compounds altering viability of human ES cells (AID 493140; call rule not given here;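 further: cells exposed to compounds for four days before counting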); settings: human embryonic stem cell survival screen; stronger effect = higher value
[17] = target: ATP-dependent translocase ABCB1 (Homo sapiens) (UniProt P08183); test: P-glycoprotein substrate transport blockade – cell-based (AID 377; in the data active means fluorescence slope change above about 50%); settings: MDR1-expressing cells, fluorescent substrate accumulation slope; stronger effect = higher value; concentration not given here
[18] = measured here: epithelial PC-3E GFP cell survival
[19] = measured here: mesenchymal TEM4-18 mCherry cell survival
[20] = stronger effect = lower value, cell number ratio, induced over uninduced
[21] = measured here: relative caspase fold change +Dox/-Dox
[22] = measured here: total cells with miR-34 induction, stronger effect = lower value
[23] = measured here: total cells without miR-34 induction

Chain of NAD(+) hydrolase SARM1 (Homo sapiens) (Q6SZW1 whole entry, looked up, the tested form may be a part): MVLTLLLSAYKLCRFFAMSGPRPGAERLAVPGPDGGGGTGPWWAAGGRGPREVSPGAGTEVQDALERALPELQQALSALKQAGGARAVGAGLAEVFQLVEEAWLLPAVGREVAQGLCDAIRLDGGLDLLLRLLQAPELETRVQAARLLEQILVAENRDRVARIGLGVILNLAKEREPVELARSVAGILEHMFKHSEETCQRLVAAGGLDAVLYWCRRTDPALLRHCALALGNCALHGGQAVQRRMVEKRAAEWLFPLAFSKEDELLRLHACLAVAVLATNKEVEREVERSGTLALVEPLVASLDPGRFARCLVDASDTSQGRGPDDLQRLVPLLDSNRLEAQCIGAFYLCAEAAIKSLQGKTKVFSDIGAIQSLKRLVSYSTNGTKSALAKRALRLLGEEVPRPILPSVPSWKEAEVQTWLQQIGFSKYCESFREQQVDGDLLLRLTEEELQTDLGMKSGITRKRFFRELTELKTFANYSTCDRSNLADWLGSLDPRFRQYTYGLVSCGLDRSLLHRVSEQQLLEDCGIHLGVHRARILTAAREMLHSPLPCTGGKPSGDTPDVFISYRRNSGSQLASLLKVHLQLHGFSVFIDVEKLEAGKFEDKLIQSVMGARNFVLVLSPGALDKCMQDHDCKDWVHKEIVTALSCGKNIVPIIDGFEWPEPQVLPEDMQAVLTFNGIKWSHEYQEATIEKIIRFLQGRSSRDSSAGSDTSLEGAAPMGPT
Chain of 6-phosphogluconate dehydrogenase, decarboxylating (Homo sapiens) (P52209 whole entry, looked up): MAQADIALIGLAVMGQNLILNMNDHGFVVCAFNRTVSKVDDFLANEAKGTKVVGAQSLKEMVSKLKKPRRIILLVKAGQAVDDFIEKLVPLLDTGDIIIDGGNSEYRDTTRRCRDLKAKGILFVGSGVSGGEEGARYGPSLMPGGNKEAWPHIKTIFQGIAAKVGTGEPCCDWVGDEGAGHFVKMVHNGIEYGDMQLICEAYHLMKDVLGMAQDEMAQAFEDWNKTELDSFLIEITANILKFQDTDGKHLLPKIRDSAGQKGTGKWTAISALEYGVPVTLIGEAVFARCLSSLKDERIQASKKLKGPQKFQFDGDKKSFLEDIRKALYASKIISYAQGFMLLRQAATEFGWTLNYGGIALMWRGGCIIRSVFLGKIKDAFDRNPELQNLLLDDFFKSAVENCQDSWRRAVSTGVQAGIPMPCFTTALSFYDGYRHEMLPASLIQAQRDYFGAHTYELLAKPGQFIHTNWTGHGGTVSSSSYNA
Chain of Mitogen-activated protein kinase 7 (Homo sapiens) (Q13164 whole entry, looked up, the tested form may be a part): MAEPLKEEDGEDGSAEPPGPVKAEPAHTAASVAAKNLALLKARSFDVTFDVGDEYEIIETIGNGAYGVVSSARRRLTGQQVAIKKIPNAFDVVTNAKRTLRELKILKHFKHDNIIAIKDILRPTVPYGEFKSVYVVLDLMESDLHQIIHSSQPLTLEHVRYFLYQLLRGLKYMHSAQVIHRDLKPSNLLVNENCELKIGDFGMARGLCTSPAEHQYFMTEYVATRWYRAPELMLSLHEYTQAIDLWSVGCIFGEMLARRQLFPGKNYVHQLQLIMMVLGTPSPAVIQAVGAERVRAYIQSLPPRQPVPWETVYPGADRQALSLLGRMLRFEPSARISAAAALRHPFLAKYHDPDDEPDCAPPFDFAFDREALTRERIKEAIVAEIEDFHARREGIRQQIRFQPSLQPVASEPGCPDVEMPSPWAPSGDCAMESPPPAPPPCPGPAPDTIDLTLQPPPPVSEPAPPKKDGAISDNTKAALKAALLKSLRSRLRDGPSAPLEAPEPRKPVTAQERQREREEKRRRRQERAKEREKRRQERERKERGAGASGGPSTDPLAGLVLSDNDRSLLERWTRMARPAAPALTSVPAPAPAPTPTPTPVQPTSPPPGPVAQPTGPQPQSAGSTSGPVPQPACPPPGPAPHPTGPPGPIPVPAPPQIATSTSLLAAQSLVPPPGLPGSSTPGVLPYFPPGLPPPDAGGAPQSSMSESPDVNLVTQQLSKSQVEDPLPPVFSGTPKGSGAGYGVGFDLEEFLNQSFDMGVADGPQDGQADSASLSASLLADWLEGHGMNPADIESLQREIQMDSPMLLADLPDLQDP
Chain of ATP-dependent translocase ABCB1 (Homo sapiens) (P08183 whole entry, looked up): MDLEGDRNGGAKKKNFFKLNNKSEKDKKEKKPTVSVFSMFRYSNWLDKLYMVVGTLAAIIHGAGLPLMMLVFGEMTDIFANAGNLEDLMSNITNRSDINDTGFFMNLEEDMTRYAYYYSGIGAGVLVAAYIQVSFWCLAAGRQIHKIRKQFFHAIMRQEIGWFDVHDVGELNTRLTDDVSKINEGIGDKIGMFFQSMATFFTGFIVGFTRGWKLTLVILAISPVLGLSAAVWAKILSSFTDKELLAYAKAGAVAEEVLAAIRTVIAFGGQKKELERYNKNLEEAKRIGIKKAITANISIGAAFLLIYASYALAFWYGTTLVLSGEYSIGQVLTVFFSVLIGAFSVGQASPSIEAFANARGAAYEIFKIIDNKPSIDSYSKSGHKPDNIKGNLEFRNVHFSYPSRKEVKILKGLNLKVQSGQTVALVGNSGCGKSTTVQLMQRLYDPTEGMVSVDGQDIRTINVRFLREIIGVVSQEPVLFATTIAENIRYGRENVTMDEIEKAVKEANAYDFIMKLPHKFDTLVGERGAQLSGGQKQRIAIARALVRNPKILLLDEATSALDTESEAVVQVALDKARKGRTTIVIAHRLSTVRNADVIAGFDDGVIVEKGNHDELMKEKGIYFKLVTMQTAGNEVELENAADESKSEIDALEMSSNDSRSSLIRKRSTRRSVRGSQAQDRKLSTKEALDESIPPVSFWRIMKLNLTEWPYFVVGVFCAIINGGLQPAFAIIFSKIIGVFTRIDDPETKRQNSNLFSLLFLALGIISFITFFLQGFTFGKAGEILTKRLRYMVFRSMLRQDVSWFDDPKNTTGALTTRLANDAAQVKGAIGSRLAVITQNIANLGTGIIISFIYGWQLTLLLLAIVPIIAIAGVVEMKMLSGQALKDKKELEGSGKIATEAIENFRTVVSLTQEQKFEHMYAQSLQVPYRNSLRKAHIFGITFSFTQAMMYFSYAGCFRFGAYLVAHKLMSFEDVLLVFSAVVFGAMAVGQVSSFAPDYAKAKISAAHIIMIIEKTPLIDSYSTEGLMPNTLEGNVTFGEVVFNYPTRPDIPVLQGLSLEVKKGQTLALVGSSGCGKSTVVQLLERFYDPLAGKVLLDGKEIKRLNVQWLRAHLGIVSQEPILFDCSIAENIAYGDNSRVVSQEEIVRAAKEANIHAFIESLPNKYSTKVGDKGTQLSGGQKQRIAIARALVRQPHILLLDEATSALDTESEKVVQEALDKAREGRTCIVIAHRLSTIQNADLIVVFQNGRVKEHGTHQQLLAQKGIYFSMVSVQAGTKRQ

**Q.** What does the source list for `O=c1[nH]c(=O)n(C2C[C@H](O)[C@@H](CO)O2)cc1C(F)(F)F` (some centres not stated)?
**A.** parasite load remaining [1]: 74% (inactive) and 246% (inactive) and 30.9% (inactive); viability [1]: 71.7% and 82.9% and 99%; inhibition [2]: 10.3% (inactive); red/green cell ratio (normalised) [3]: 1.34 (inactive); normalised cell number [3, 18]: 0.93; normalised cell number [3, 19]: 1.25; fold change [4, 20]: 1.06 (inactive) and 0.925 (inactive); fold change [4, 21]: 0.737 and 3.77; cell count [4, 22]: 2260 and 12300; cell count [4, 23]: 2140 and 13300

**Q.** What does the source list for `CN1C(CC(=O)c2ccccc2)CCCC1CC(O)c1ccccc1` (configuration not stated)?
**A.** inhibition [5]: 17.8%; score [6]: 1.4; rescue above control [7]: -4.31; cytochrome c release ratio [8]: 0.5; inhibition of aggregation [9]: 65.4%; glutamate uptake change [10]: 3.53%; inclusion score [11]: 2; aggregation suppression score [12]: 1.27; parasite load remaining [1]: 97.3% (inactive); viability [1]: 69.7%; inhibition [2]: -10.3% (inactive); red/green cell ratio (normalised) [3]: 1.04 (inactive); normalised cell number [3, 18]: 0.88; normalised cell number [3, 19]: 0.92; fold change [4, 20]: 0.965 (inactive); fold change [4, 21]: 1.77; cell count [4, 22]: 10200; cell count [4, 23]: 10600; remaining NAD [13]: 10 nM (inactive); luciferase signal [14]: 268 AU (active); z-score [15]: 0.16 (inactive)

**Q.** What does the source list for `CCOC(=O)CCC(=O)O[C@H]1[C@H](O[C@@H]2[C@@H](C)[C@H](O[C@H]3C[C@@](C)(OC)[C@@H](O)[C@H](C)O3)[C@@H](C)C(=O)O[C@H](CC)[C@@](C)(O)[C@H](O)[C@@H](C)C(=O)[C@H](C)C[C@@]2(C)O)O[C@H](C)C[C@@H]1N(C)C`?
**A.** inhibition [5]: 26.4%; score [6]: 1.27; rescue above control [7]: 16.6; cytochrome c release ratio [8]: 1.72; inhibition of aggregation [9]: 47.5%; glutamate uptake change [10]: -6.79%; inclusion score [11]: 2; aggregation suppression score [12]: 1.2; parasite load remaining [1]: 61.8% (inactive); viability [1]: 170%; inhibition [2]: -8.96% (inactive); red/green cell ratio (normalised) [3]: 1.11 (inactive); normalised cell number [3, 18]: 1.38; normalised cell number [3, 19]: 1.54; fold change [4, 20]: 0.87 (inactive); fold change [4, 21]: 1.05; cell count [4, 22]: 11100; cell count [4, 23]: 12700; remaining NAD [13]: 10 nM (inactive); luciferase signal [14]: 208 AU (inactive)

**Q.** What does the source list for `Cc1[nH]ccc2c1[nH]c1cc(=O)ccc12`?
**A.** survival [16]: 3 (inactive); parasite load remaining [1]: 74.5% (inactive) and 99.2% (inactive) and 81.5% (inactive); viability [1]: 88.4% and 65.9% and 69.9%; inhibition [2]: 8.86% (inactive); red/green cell ratio (normalised) [3]: 0.84 (inactive); normalised cell number [3, 18]: 1; normalised cell number [3, 19]: 0.83; fold change [4, 20]: 0.837 (inactive); fold change [4, 21]: 1.33; cell count [4, 22]: 6490; cell count [4, 23]: 7750; luciferase signal [14]: 76 AU (inactive)

**Q.** With `O=C1NS(=O)(=O)c2ccccc21` as the compound, how does the inhibition [5] read?
**A.** 13.8%

**Q.** What about the score [6] of the same compound?
**A.** 0.92

**Q.** What about the rescue above control [7] of the same compound?
**A.** -8.57

**Q.** What about the cytochrome c release ratio [8] of the same compound?
**A.** 0.95

**Q.** And the inhibition of aggregation [9]?
**A.** 78.3%

**Q.** And the glutamate uptake change [10]?
**A.** 6.02%

**Q.** What about the inclusion score [11] of the same compound?
**A.** 2

**Q.** What about the aggregation suppression score [12] of the same compound?
**A.** 1.22

**Q.** What about the parasite load remaining [1] of the same compound?
**A.** 95.1% (inactive) and 37.4% (inactive)

**Q.** What about the viability [1] of the same compound?
**A.** 71.8% and 92.3%

**Q.** And the inhibition [2]?
**A.** 10.4% (inactive)

**Q.** What about the red/green cell ratio (normalised) [3] of the same compound?
**A.** 1.14 (inactive)

**Q.** What about the normalised cell number [3, 18] of the same compound?
**A.** 1.03

**Q.** What about the normalised cell number [3, 19] of the same compound?
**A.** 1.17

**Q.** What about the remaining NAD [13] of the same compound?
**A.** 10 nM (inactive)

**Q.** What about the luciferase signal [14] of the same compound?
**A.** 40 AU (inactive)

**Q.** Which results are given for `COc1ccc([C@@H]2CC(=O)c3c(O)cc(O)cc3O2)cc1O`?
**A.** fluorescence slope change [17]: 5.5% (inactive); inhibition [5]: 11%; score [6]: 0.56; rescue above control [7]: 6.5; cytochrome c release ratio [8]: 0.93; inhibition of aggregation [9]: 17%; glutamate uptake change [10]: 0%; inclusion score [11]: 2; aggregation suppression score [12]: 0.264; survival [16]: 17.8 (inactive); parasite load remaining [1]: 25.2% (inactive) and 110% (inactive); viability [1]: 46.9% and 88%; inhibition [2]: 4.68% (inactive); red/green cell ratio (normalised) [3]: 0.91 (inactive); normalised cell number [3, 18]: 1.28; normalised cell number [3, 19]: 1.16; fold change [4, 20]: 0.922 (inactive) and 1.13 (inactive); fold change [4, 21]: 1.33 and 0.691; cell count [4, 22]: 8710 and 6120; cell count [4, 23]: 9450 and 5440; luciferase signal [14]: 48 AU (inactive)

**Q.** Which inhibition [5] does the source give for `NC(N)=O` here?
**A.** 5.74%

**Q.** What about the score [6] of the same compound?
**A.** 1.17

**Q.** What about the rescue above control [7] of the same compound?
**A.** 4.79

**Q.** What about the cytochrome c release ratio [8] of the same compound?
**A.** 1.04

**Q.** And the inhibition of aggregation [9]?
**A.** 43.7%

**Q.** What about the glutamate uptake change [10] of the same compound?
**A.** -1.11%

**Q.** And the inclusion score [11]?
**A.** 2

**Q.** What about the aggregation suppression score [12] of the same compound?
**A.** 1.21

**Q.** And the parasite load remaining [1]?
**A.** 107% (inactive) and 54.8% (inactive)

**Q.** And the viability [1]?
**A.** 72.7% and 99.5%

**Q.** And the inhibition [2]?
**A.** -2.6% (inactive)

**Q.** What about the red/green cell ratio (normalised) [3] of the same compound?
**A.** 0.95 (inactive)

**Q.** What about the normalised cell number [3, 18] of the same compound?
**A.** 1.22

**Q.** What about the normalised cell number [3, 19] of the same compound?
**A.** 1.16

**Q.** And the fold change [4, 20]?
**A.** 0.93 (inactive)

**Q.** What about the fold change [4, 21] of the same compound?
**A.** 2.44

**Q.** And the cell count [4, 22]?
**A.** 12300

**Q.** And the cell count [4, 23]?
**A.** 13300

**Q.** And the remaining NAD [13]?
**A.** 10 nM (inactive)

**Q.** What about the luciferase signal [14] of the same compound?
**A.** 52 AU (inactive)

**Q.** What does the source list for `CCN(CC)Cc1ccc(Nc2ccnc3cc(Cl)ccc23)cc1O`?
**A.** inhibition [5]: -50.2%; score [6]: 1.49; rescue above control [7]: 8.25; cytochrome c release ratio [8]: 0.74; inhibition of aggregation [9]: 65.5%; glutamate uptake change [10]: 1.51%; aggregation suppression score [12]: 1.68; parasite load remaining [1]: -0.345% (active) and 0.905% (inactive); viability [1]: 63% and 59.3%; inhibition [2]: 4.92% (inactive); red/green cell ratio (normalised) [3]: 0.8 (inactive); normalised cell number [3, 18]: 1.14; normalised cell number [3, 19]: 0.91; fold change [4, 20]: 0.936 (inactive); fold change [4, 21]: 0.896; cell count [4, 22]: 8520; cell count [4, 23]: 9100
